Assay results from PubChem BioAssay (NCI).
This is part of a sample that, as a whole, favours compounds with a hit. Of some 79,000 tested, about 15% had one in any assay. Active and inactive are the calls of the source. Cut-off read from the data, not from the text of the source: active = growth inhibition above about 70%; inactive = the rest.

Assays:
[1] = NCI Yeast Anticancer Drug Screen. Data for the rad52 strain (AID 147);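 note: 0% = growth of vehicle-treated control cultures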; conditions: S. cerevisiae rad52 mutant growth inhibition, hits give high values
Summary of the method: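 Measured: yeast growth inhibition. System: strain with a defined DNA damage repair alteration. Reference: vehicle-treated control cultures.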

[2] = NCI Yeast Anticancer Drug Screen. Data for the wt1 strain (AID 149);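 note: 0% = growth of vehicle-treated wt1 cultures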; conditions: S. cerevisiae wt1 strain (SPY 50644) growth inhibition, hits give high values
Summary of the method: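 Readout: yeast growth inhibition, normalised to vehicle controls, in the wt1 strain exposed to test compounds.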

[3] = NCI Yeast Anticancer Drug Screen. Data for the rad50EPP+ strain (AID 151);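 note: 0% = growth of vehicle-treated control cultures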; conditions: S. cerevisiae rad50 mutant strain, hits give high values
Summary of the method: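 One strain with a rad50 alteration (rad50EPP+) was compound-treated, its growth then compared to that of vehicle controls.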

[4] = NCI Yeast Anticancer Drug Screen. Data for the mgt1 strain (AID 153); conditions: S. cerevisiae mgt1 mutant growth inhibition, hits give high values
Summary of the method: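 After exposure of the mgt1 yeast mutant to compound, growth was measured and reported as inhibition compared with vehicle controls.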

[5] = NCI Yeast Anticancer Drug Screen. Data for the rad50 strain (AID 155);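 note: 0% = growth of vehicle-only cultures of the same strain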; conditions: S. cerevisiae rad50 strain growth inhibition, hits give high values
Summary of the method: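 Compounds were tested on a yeast strain with an engineered DNA damage repair alteration; the reported value is growth inhibition normalised to vehicle treatment.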

[6] = NCI Yeast Anticancer Drug Screen. Data for the mec2-1 strain (AID 157); conditions: S. cerevisiae mec2-1 strain, hits give high values
Summary of the method: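 Test agents were screened against the mec2-1 yeast strain, with defined DNA repair or cell cycle alteration. Growth was scored as inhibition against vehicle-only controls.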

[7] = NCI Yeast Anticancer Drug Screen. Data for the rad14 strain (AID 159);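 note: 0% = growth of vehicle-treated control cultures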; conditions: S. cerevisiae rad14 strain growth inhibition, hits give high values
Summary of the method: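 Compound-treated yeast with a defined DNA-repair lesion; growth inhibition normalised to vehicle-treated cultures.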

[8] = NCI Yeast Anticancer Drug Screen. Data for the sgs1 mgt1 strain (AID 161);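 note: 0% = growth of cultures given vehicle only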; conditions: S. cerevisiae sgs1 mgt1 strain, hits give high values
Summary of the method: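 Inhibition of yeast growth, normalised to vehicle-treated controls, is reported for a strain bearing genetic alterations in DNA damage repair.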

[9] = NCI Yeast Anticancer Drug Screen. Data for the CLN2oe strain (AID 163);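 note: 0% = growth of vehicle-only control cultures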; conditions: S. cerevisiae CLN2oe strain, hits give high values
Summary of the method: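 Here, growth inhibition in a cell-cycle-altered yeast strain after compound exposure was quantified against vehicle control growth.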

[10] = NCI Yeast Anticancer Drug Screen. Data for the cln2 rad14 strain (AID 165);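 note: 0% = growth equal to vehicle treated cultures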; conditions: S. cerevisiae cln2 rad14 strain, hits give high values
Summary of the method: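 Growth of compound-exposed yeast (cln2 rad14 genotype) measured and expressed as inhibition relative to vehicle.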

[11] = NCI Yeast Anticancer Drug Screen. Data for the bub3 strain (AID 167); conditions: S. cerevisiae bub3 mutant strain, hits give high values
Summary of the method: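 Growth of a checkpoint-deficient yeast mutant is measured after compound exposure. Values represent inhibition relative to vehicle.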

[12] = NCI Yeast Anticancer Drug Screen. Data for the wt2 strain (AID 169);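 note: 0% = growth of vehicle-treated yeast cultures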; conditions: S. cerevisiae wt2 strain growth inhibition, hits give high values
Summary of the method: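 Genetically defined yeast strains from a DNA-repair/cell-cycle panel were used. Compound-exposed yeast growth was measured, and the inhibition was calculated relative to vehicle treatment.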

[13] = NCI Yeast Anticancer Drug Screen. Data for the mlh1 strain (AID 171);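 note: 0% = growth of vehicle-treated control cultures of the same strain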; conditions: S. cerevisiae mlh1 strain growth inhibition, hits give high values
Summary of the method: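 Here the genetically defined yeast mutant is grown with each compound, and the extent to which its growth falls below that of vehicle-exposed cells is reported.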

[14] = NCI Yeast Anticancer Drug Screen. Data for the sgs1 strain (AID 173);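 note: 0% = growth of vehicle-only control cultures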; conditions: S. cerevisiae sgs1 mutant, hits give high values
Summary of the method: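 Relative growth inhibition, referenced to vehicle, was determined in a yeast strain with a defined alteration affecting DNA damage repair or cell cycle control after compound exposure.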

[15] = NCI Yeast Anticancer Drug Screen. Data for the mlh1 rad18 strain (AID 175); conditions: S. cerevisiae mlh1 rad18 strain growth inhibition, hits give high values
Summary of the method: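 In this whole-cell yeast screen, a strain with altered DNA damage repair is challenged with compound, and its growth is measured against matched vehicle-treated controls.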

[16] = NCI Yeast Anticancer Drug Screen. Data for the rad18 strain (AID 177); conditions: S. cerevisiae rad18 mutant growth inhibition, hits give high values
Summary of the method: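 Screen uses a yeast strain with a defined lesion in DNA damage repair; compound effect is read as loss of growth compared to untreated vehicle cultures.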

[17] = at 5.0 µM (retest, dose inferred, filed as 0.5)
[18] = at 50.0 µM (retest, dose inferred, filed as 5.0)

Measured: growth inhibition

Cc1ccc(Nc2n[nH]c(=S)s2)cc1
inactive: [1]; at 1.2 µM -2% | [1]; at 3.7 µM 2% | [1]; at 11.0 µM 6% | [2]; at 1.2 µM -21% | [2]; at 3.7 µM -12% | [2]; at 11.0 µM -19% | [2]; at 33.0 µM 35% | [3]; at 1.2 µM -13% | [3]; at 3.7 µM -10% | [3]; at 11.0 µM -11% | [3]; at 33.0 µM 6% | [3]; at 100.0 µM 68% | [4]; at 1.2 µM -6% | [4]; at 3.7 µM -5% | [4]; at 11.0 µM -3% | [4]; at 33.0 µM 65% | [5]; at 1.2 µM 5% | [5]; at 3.7 µM -1% | [5]; [17] 44% | [5]; at 11.0 µM 0% | [6]; at 1.2 µM -13% | [6]; at 3.7 µM -29% | [6]; [17] 39% | [6]; at 11.0 µM -27% | [6]; at 33.0 µM 13% | [6]; [18] 55% | [7]; at 1.2 µM -14% | [7]; at 3.7 µM -28% | [7]; at 11.0 µM -11% | [8]; [17] 1% | [9]; at 1.2 µM 11% | [9]; at 3.7 µM 2% | [9]; at 11.0 µM 3% | [9]; at 33.0 µM 40% | [10]; [17] 60% | [11]; at 1.2 µM 1% | [11]; at 3.7 µM -12% | [11]; [17] 45% | [11]; at 11.0 µM -3% | [11]; at 33.0 µM 53% | [12]; at 1.2 µM -12% | [12]; at 3.7 µM -6% | [12]; at 11.0 µM -17% | [12]; at 33.0 µM 47% | [13]; at 1.2 µM -10% | [13]; at 3.7 µM -34% | [13]; at 11.0 µM -23% | [13]; at 33.0 µM 29% | [14]; at 1.2 µM -34% | [14]; at 3.7 µM -36% | [14]; at 11.0 µM -25% | [14]; at 33.0 µM 41% | [15]; [17] 36% | [15]; [18] 60% | [16]; at 1.2 µM -17% | [16]; at 3.7 µM -10% | [16]; at 11.0 µM 0%
active: [1]; at 33.0 µM 74% | [1]; at 100.0 µM 94% | [2]; at 100.0 µM 92% | [4]; at 100.0 µM 94% | [5]; at 33.0 µM 72% | [5]; [18] 80% | [5]; at 50.0 µM 87% | [5]; at 100.0 µM 93% | [6]; at 50.0 µM 86% | [6]; at 100.0 µM 93% | [7]; at 33.0 µM 81% | [7]; at 100.0 µM 95% | [8]; [18] 91% | [9]; at 100.0 µM 91% | [10]; [18] 94% | [11]; [18] 91% | [11]; at 100.0 µM 93% | [12]; at 100.0 µM 92% | [13]; at 100.0 µM 92% | [14]; at 100.0 µM 88% | [15]; at 50.0 µM 85.7% | [16]; at 33.0 µM 80% | [16]; at 100.0 µM 94%
